The supplement of paper PMC6555819

What was measured:
Assay in all cases: PBM binding z-score (relative to random genomic background probes); higher = stronger binding; sequences stand for … in GC…GCGATTGACAGCGTAGAATGAAGG
[1] = system: RARb homodimer (NR concentration 270 nM)
Method in brief: (§1)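 The probes on custom Agilent 4×180K protein-binding microarrays were double-stranded, with 34-nt variable regions bearing direct-repeat seeds, single-nucleotide variants, half-site ablations and random human genomic background sequences. Incubation lasted 1 h with ligand-free nuclear receptor dimers in PBS pH 7.4, 2% milk, 0.02% Triton X-100, 1 mM DTT, 0.2 mg/mL BSA and 0.4 mg/ml salmon testes DNA. Antibodies against each partner (one per run) detected bound dimers, and fluorescence scans were regression-normalized. Binding z-scores take the random background probes as reference.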

[2] = system: RARg:RXRa (NR concentration 270 nM, RXRa partner concentration 90 nM)
Method in brief: as §1

[3] = system: RARg homodimer (NR concentration 270 nM)
Method in brief: as §1

[4] = system: RXRa DBDmut IVT, anti-RXR (DBD mutation: RXRa K156A/R161A, NR concentration 90 nM)
Method in brief: as §1

[5] = system: RXRa homodimer (NR concentration 180 nM)
Method in brief: as §1

[6] = system: THRa:RXRa (NR concentration 90 nM, RXRa partner concentration 90 nM)
Method in brief: as §1

[7] = system: THRa homodimer (NR concentration 90 nM)
Method in brief: as §1

[8] = system: VDR homodimer (NR concentration 270 nM)
Method in brief: as §1

For GCATATAGCTAATACAAGGTGAAAGTCCGATTGT, the PBM binding z-score [1] was 0.396, the PBM binding z-score [2] was 0.366 and the PBM binding z-score [3] was 0.451. It also gave a PBM binding z-score [4] of 0.494, a PBM binding z-score [5] of 0.476 and a PBM binding z-score [6] of 1.43. The PBM binding z-score [7] was 0.866 and the PBM binding z-score [8] was 0.162.
ACTAGCAGGCCAAGGGTCACTCATGATTAGTCCG showed a PBM binding z-score [1] of 3.68, a PBM binding z-score [2] of 4.01 and a PBM binding z-score [3] of 3.58. The PBM binding z-score [4] was 0.479, the PBM binding z-score [5] was 4.18 and the PBM binding z-score [6] was 2.31. It also gave a PBM binding z-score [7] of 0.0224 and a PBM binding z-score [8] of 1.07.
Work on ATCTCTAGGTAAAACTTCAGTGAATCCCGAGGAT yielded a PBM binding z-score [1] of -0.785, a PBM binding z-score [2] of 0.396 and a PBM binding z-score [3] of 0.43. It also gave a PBM binding z-score [4] of -0.375, a PBM binding z-score [5] of 0.101 and a PBM binding z-score [6] of 0.283. It also gave a PBM binding z-score [7] of -0.319 and a PBM binding z-score [8] of -0.455.
TCATATAGGTAAACAGGAGAAAGTCCGTAAGTTA showed a PBM binding z-score [1] of -0.0173, a PBM binding z-score [2] of 0.0941 and a PBM binding z-score [3] of 0.0897. It also gave a PBM binding z-score [4] of 1.4, a PBM binding z-score [5] of 0.771 and a PBM binding z-score [6] of 0.0424. For the same sequence, the PBM binding z-score [7] was -0.0606 and the PBM binding z-score [8] was 0.309.
In the case of ATCTCTAGGTACGACTCAGTTCAGTGAAGAACGC, the PBM binding z-score [1] is reported as 0.848, the PBM binding z-score [2] is reported as 0.255 and the PBM binding z-score [3] is reported as 0.331. It also gave a PBM binding z-score [4] of 1.19, a PBM binding z-score [5] of 0.123 and a PBM binding z-score [6] of 0.879. The PBM binding z-score [7] was 0.878 and the PBM binding z-score [8] was 2.02.
AGAATGAGGTTATTAAGACCAGGGAATTGCGGTC was tested, and the PBM binding z-score [1] was 0.935, the PBM binding z-score [2] was 1.24 and the PBM binding z-score [3] was 0.733. For the same sequence, the PBM binding z-score [4] was 1.64, the PBM binding z-score [5] was 1.91 and the PBM binding z-score [6] was 2.17. The PBM binding z-score [7] was 0.47 and the PBM binding z-score [8] was 0.915.
CCTACTGGGCCACGAAAGGTCGTTGATTCAGTGA was tested, and the PBM binding z-score [1] was 2.27, the PBM binding z-score [2] was 1.65 and the PBM binding z-score [3] was 1.29. It also gave a PBM binding z-score [4] of -0.0734, a PBM binding z-score [5] of 2.09 and a PBM binding z-score [6] of 2.26. It also gave a PBM binding z-score [7] of -0.153 and a PBM binding z-score [8] of 0.759.
Work on CTACCAAGGTGAACAAGGTGGTTGATTACTATTC yielded a PBM binding z-score [1] of 0.848, a PBM binding z-score [2] of 0.716 and a PBM binding z-score [3] of 0.76. It also gave a PBM binding z-score [4] of 0.305, a PBM binding z-score [5] of 0.617 and a PBM binding z-score [6] of 1.7. The PBM binding z-score [7] was 0.798 and the PBM binding z-score [8] was -0.122.
In the case of CGGCCAAGGTCAGAGAGGTCAGTGAATGCCGAGT, the PBM binding z-score [1] is reported as 5.45, the PBM binding z-score [2] is reported as 6.22 and the PBM binding z-score [3] is reported as 7.62. The PBM binding z-score [4] was 3.44, the PBM binding z-score [5] was 6.21 and the PBM binding z-score [6] was 4.17. The PBM binding z-score [7] was 2.42 and the PBM binding z-score [8] was 5.9.
Sequence ATCGAAAGGTCGACGAGGTGAGTTTACACCGTTT has a PBM binding z-score [1] of 3.04, a PBM binding z-score [2] of 4.11 and a PBM binding z-score [3] of 3.94. For the same sequence, the PBM binding z-score [4] was 1.48, the PBM binding z-score [5] was 4.05 and the PBM binding z-score [6] was 3.8. The PBM binding z-score [7] was 0.782 and the PBM binding z-score [8] was 2.35.
Sequence AGTCAAAGTTCAGGATGAGGTAACGTAAAGCACG has a PBM binding z-score [1] of 3.38, a PBM binding z-score [2] of 4.78 and a PBM binding z-score [3] of 4.82. It also gave a PBM binding z-score [4] of 2.73, a PBM binding z-score [5] of 3.26 and a PBM binding z-score [6] of 4.21. It also gave a PBM binding z-score [7] of 1.73 and a PBM binding z-score [8] of 2.09.
TTACCAAGATGAAAGGTCGTTGATGCACGCCTTG was tested, and the PBM binding z-score [1] was 1.55, the PBM binding z-score [2] was 1.58 and the PBM binding z-score [3] was 0.973. The PBM binding z-score [4] was 0.753, the PBM binding z-score [5] was 2.49 and the PBM binding z-score [6] was 1.27. The PBM binding z-score [7] was -0.262 and the PBM binding z-score [8] was 1.53.
For CATACAGGGTCAGCTAGGCCAGAGTGGGGACGGC, the PBM binding z-score [1] was 3.76, the PBM binding z-score [2] was 4.58 and the PBM binding z-score [3] was 4.75. The PBM binding z-score [4] was 1.4, the PBM binding z-score [5] was 4.23 and the PBM binding z-score [6] was 3.12. The PBM binding z-score [7] was 1.52 and the PBM binding z-score [8] was 1.59.
For CAAACTAGGTCAAAGTTCAAAGTCGAGCCAACCA, the PBM binding z-score [1] was 4.52, the PBM binding z-score [2] was 7.71 and the PBM binding z-score [3] was 6.23. It also gave a PBM binding z-score [4] of 3.95, a PBM binding z-score [5] of 8.77 and a PBM binding z-score [6] of 4.23. The PBM binding z-score [7] was 1.21 and the PBM binding z-score [8] was 4.43.
For TTACCAAGGTGAGCTGAGGTCGTTGAGCCAACTC, the PBM binding z-score [1] was 1.75, the PBM binding z-score [2] was 1.39 and the PBM binding z-score [3] was 0.933. It also gave a PBM binding z-score [4] of -0.158, a PBM binding z-score [5] of 1.48 and a PBM binding z-score [6] of 4.77. The PBM binding z-score [7] was 2.04 and the PBM binding z-score [8] was 1.96.
Sequence TGTCAAAGTTCAAAGGTAACGTCAGTATCCACAC has a PBM binding z-score [1] of 4.03, a PBM binding z-score [2] of 6.26 and a PBM binding z-score [3] of 5.87. The PBM binding z-score [4] was 4.29, the PBM binding z-score [5] was 6.96 and the PBM binding z-score [6] was 3.51. The PBM binding z-score [7] was -0.193 and the PBM binding z-score [8] was 4.08.
For AGTCAAAGTTCAGGACGAGGTATCGTAAAGCACG, the PBM binding z-score [1] was 2.81, the PBM binding z-score [2] was 4.03 and the PBM binding z-score [3] was 4.67. It also gave a PBM binding z-score [4] of 2.93, a PBM binding z-score [5] of 2.81 and a PBM binding z-score [6] of 2.54. It also gave a PBM binding z-score [7] of 0.691 and a PBM binding z-score [8] of 2.06.
CTCGAAAGGTCGTGCTCAGCTGAGTATACCAAAC gave a PBM binding z-score [1] of 2.34, a PBM binding z-score [2] of 4.28 and a PBM binding z-score [3] of 3.82. For the same sequence, the PBM binding z-score [4] was 2.32, the PBM binding z-score [5] was 4.89 and the PBM binding z-score [6] was 2.19. For the same sequence, the PBM binding z-score [7] was -0.199 and the PBM binding z-score [8] was 0.89.
TCTCGGAGGACACGAAAGTCAGAGCTTTCCAGAG was tested, and the PBM binding z-score [1] was 0.384, the PBM binding z-score [2] was 0.378 and the PBM binding z-score [3] was 1.08. The PBM binding z-score [4] was 0.647, the PBM binding z-score [5] was -0.0691 and the PBM binding z-score [6] was 1.21. It also gave a PBM binding z-score [7] of 0.236 and a PBM binding z-score [8] of -0.621.
CCTACTGGGCCAACGGTCATTGATTCCAATGCTC showed a PBM binding z-score [1] of 1.45, a PBM binding z-score [2] of 0.293 and a PBM binding z-score [3] of 0.841. For the same sequence, the PBM binding z-score [4] was -0.454, the PBM binding z-score [5] was -0.191 and the PBM binding z-score [6] was -0.306. The PBM binding z-score [7] was -0.382 and the PBM binding z-score [8] was -0.141.
For TCTTGCAGATCAACAGGAGGTTAAGAAAGATCGA, the PBM binding z-score [1] was 0.407, the PBM binding z-score [2] was 0.798 and the PBM binding z-score [3] was 0.138. The PBM binding z-score [4] was 0.162, the PBM binding z-score [5] was 0.749 and the PBM binding z-score [6] was 0.859. It also gave a PBM binding z-score [7] of -0.241 and a PBM binding z-score [8] of -0.1.
GTACCAAGGTGAATAGATCGTTGATGAGTAGGCG gave a PBM binding z-score [1] of 0.231, a PBM binding z-score [2] of 0.664 and a PBM binding z-score [3] of 0.719. The PBM binding z-score [4] was -0.335, the PBM binding z-score [5] was 0.634 and the PBM binding z-score [6] was 1.03. It also gave a PBM binding z-score [7] of 0.372 and a PBM binding z-score [8] of -0.106.
Sequence CCTCGGAGGACAGGAGGTCAGAGCTGTCCGCTTT has a PBM binding z-score [1] of 3.17, a PBM binding z-score [2] of 3.42 and a PBM binding z-score [3] of 3.29. It also gave a PBM binding z-score [4] of 0.04, a PBM binding z-score [5] of 2.07 and a PBM binding z-score [6] of 2.67. The PBM binding z-score [7] was 0.822 and the PBM binding z-score [8] was 0.982.
ATATGTAGATTAGCTGGGGTCATTCAGACTAGGC showed a PBM binding z-score [1] of 3.49, a PBM binding z-score [2] of 3.43 and a PBM binding z-score [3] of 2.17. The PBM binding z-score [4] was 1.87, the PBM binding z-score [5] was 4.94 and the PBM binding z-score [6] was 4.26. For the same sequence, the PBM binding z-score [7] was 3.01 and the PBM binding z-score [8] was 4.47.
TCTTGTAGATCAATAGGGGTTAAGAAAGTGCGCT was tested, and the PBM binding z-score [1] was 1.26, the PBM binding z-score [2] was 1.07 and the PBM binding z-score [3] was 0.498. The PBM binding z-score [4] was 1.53, the PBM binding z-score [5] was 2.18 and the PBM binding z-score [6] was 2.19. For the same sequence, the PBM binding z-score [7] was 0.19 and the PBM binding z-score [8] was 0.671.
For AGAATGAGGCTAAGATCAGGGAAACAGAATACAT, the PBM binding z-score [1] was 0.17, the PBM binding z-score [2] was 0.222 and the PBM binding z-score [3] was 0.265. The PBM binding z-score [4] was -0.309, the PBM binding z-score [5] was -0.046 and the PBM binding z-score [6] was 0.533. It also gave a PBM binding z-score [7] of 0.04 and a PBM binding z-score [8] of -0.208.
